Here are results for 50 compounds from PubChem BioAssay AID1851 (National Center for Advancing Translational Sciences (NCATS), 2009).

“And” between values parts separate entries of the source, which are not always exact repeats. Identical values can stand only once. The whole screen tested about 16,000 compounds, of which about 2,600 (16%) were called active. Another 20% or so got no clear call; they are omitted. Calls follow the shape of the dose curve; as a rule, active = well fitted curve in the direction sought with a large enough effect; inconclusive = small, poorly fitted or top-dose-only effect, or effect the other way; inactive = no such curve, though single readings can be large or run the other way. These entries were drawn from the full list. A structure can be active in one record and inactive in another.
% is scaled to controls: 0 for no effect and ±100 for the full control effect.

Sequence of Cytochrome P450 2D6 (Homo sapiens) (P10635 whole entry, looked up): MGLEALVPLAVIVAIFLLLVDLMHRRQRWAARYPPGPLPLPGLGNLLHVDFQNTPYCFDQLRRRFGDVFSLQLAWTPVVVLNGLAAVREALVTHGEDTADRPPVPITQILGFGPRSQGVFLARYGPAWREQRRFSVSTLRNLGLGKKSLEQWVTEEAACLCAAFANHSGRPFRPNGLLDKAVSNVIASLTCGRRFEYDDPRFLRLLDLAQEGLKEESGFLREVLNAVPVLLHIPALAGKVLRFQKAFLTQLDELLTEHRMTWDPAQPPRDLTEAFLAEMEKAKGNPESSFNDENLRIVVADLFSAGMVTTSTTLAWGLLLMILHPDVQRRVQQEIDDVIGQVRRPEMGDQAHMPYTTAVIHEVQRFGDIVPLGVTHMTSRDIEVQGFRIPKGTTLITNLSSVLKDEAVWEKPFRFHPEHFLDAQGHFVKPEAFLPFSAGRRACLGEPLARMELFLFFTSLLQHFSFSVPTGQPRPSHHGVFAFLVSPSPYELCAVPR

This assay addresses Cytochrome P450 2D6 (Homo sapiens) (UniProt P10635). The assay is described as follows: Cytochrome panel assay with activity outcomes. As to conditions: recombinant CYP, pro-luciferin dealkylation, luminescence, p450-cyp2d6; series mostly up to 57.1 µM; activity, negative = inhibition: at the top concentration.
Take `CN1CCCC[C@@H]1CCN1c2ccccc2Sc2ccc(S(C)=O)cc21` (stereo partly specified): the AC50 (as a rule, the midpoint of the concentration-response curve, whichever way the signal moves) was 0.1 µM (active) and the activity, negative = inhibition was 0.0782% [at 11.4 µM] (inactive).

`Cc1[nH]c(N)nc(=S)c1CCC(=O)O`: the activity, negative = inhibition was 5.35% [at 11.4 µM] (inactive).

Turning to `Nc1ccccc1N=Nc1c(S(=O)(=O)O)cc2cc(S(=O)(=O)O)cc(O)c2c1O`, the activity, negative = inhibition was -13.1% [at 11.4 µM] (inactive).

For `CS(=O)(=O)c1ccc(Cn2c3c(c4cc(F)cc(F)c42)CCC[C@H]3CC(=O)O)cc1`, the “activity, negative = inhibition” value was -11.8% (inactive).

Consider `Cn1c(=O)n(C)c2cc(/C=N/NC(=O)c3ccc(Cl)cc3Cl)ccc21`, for which the “activity, negative = inhibition” value was 11.9% (inactive).

With `Cc1ccc(-n2c(=O)[nH]cc(C(=O)N3CCc4ccccc43)c2=O)cc1`, the “activity, negative = inhibition” value was 3.82% (inactive).

Consider `CCO[P@]1(=O)OC[C@@H]2O[C@H](n3cnc4c(N)ncnc43)[C@H](O)[C@@H]2O1`, for which the activity, negative = inhibition was 4.83% [at 11.4 µM] (inactive).

On to `N[C@H](C(=O)O)[C@H](OCc1ccccc1)C(=O)O`, for which the AC50 was 7.94 µM (active).

With `O=C(CSc1nc2ccccc2s1)c1sc2sc3ccccc3[n+]2c1O`, the activity, negative = inhibition was -14.5% [at 11.4 µM] (inactive).

As for `C/C(CCN1CCCCc2nc(C)c(C)cc21)=N\O[C@@H](C)c1cn([C@H](CO)Cc2ccccc2)nn1`, the activity, negative = inhibition was -8.6% [at 11.4 µM] (inactive) and -9.25% [at 11.4 µM] (inactive).

`CN(C)Cc1ccccc1-c1cncnc1NCc1cccnc1`: the AC50 is 6.31 µM (active).

`COc1c(NC(C)=O)c2ccccc2c2ccccc12`: the activity, negative = inhibition was -0.0075% [at 11.4 µM] (inactive).

For the compound `COc1ccc2nc(NCN3C(=O)c4ccccc4C3=O)sc2c1`, the activity, negative = inhibition is -19.6% [at 11.4 µM] (inactive).

Take `CC(C)c1ccc(/C=C2\C=C(c3ccc4ccccc4c3)OC2=O)cc1`: the activity, negative = inhibition was 2.54% [at 11.4 µM] (inactive).

In the case of `CCCCOC(=O)Nc1ccc(C)c(Cl)c1`, the “activity, negative = inhibition” value is -20.5% (inactive).

As to `N=C(N)SCC(=O)O`, the activity, negative = inhibition was -6.02% [at 11.4 µM] (inactive).

Regarding `COC(=O)c1ccc(NC(=O)C2CCCCC2C(=O)O)cc1` (stereo unspecified), the “activity, negative = inhibition” value is -39% (inactive).

For the compound `CC(C)CN1CCC2(CC1)CCN(C(=O)c1ccncc1)CC2`, the AC50 was 3.98 µM (active).

On to `CC(C)C(=O)C(C)(C)CCc1ccccn1`, for which the activity, negative = inhibition is 8.85% [at 11.4 µM] (inactive).

For the compound `O=c1c(-c2cc(F)cc(F)c2)nc2cncnc2n1-c1ccccc1`, the “activity, negative = inhibition” value was -2.63% (inactive).

For the compound `C=CC[C@@H]1C=C[C@@H](O/N=C\C[C@@H]2C=C[C@H](OC(C)=O)[C@H](COC(C)=O)O2)[C@@H](CO)O1`, the “activity, negative = inhibition” value was -12% [at 11.4 µM] (inactive).

Regarding `CCCc1nc(SCC(=O)NNC(=O)C2CCCCC2)c2ccccc2n1`, the AC50 result was “inactive”.

With `COCCn1c(=O)cnc2cnc(Oc3cccc(Cl)c3)nc21`, the “activity, negative = inhibition” value was -1.14% (inactive).

In the case of `COc1ccc2c(c1)CCc1sc(NC(=O)c3ccc(C)cc3)nc1-2`, the “activity, negative = inhibition” value is -10.9% (inactive).

Turning to `OCCN(C=NC1=NN(c2cccc(C(F)(F)F)c2)CC1)CCO`, the “activity, negative = inhibition” value is -7.95% (inactive).

Consider `COc1cc(NC(=S)Nc2ccc(S(=O)(=O)N3CCOCC3)cc2)cc(OC)c1OC`, for which the “activity, negative = inhibition” value was -17.6% (inactive).

Regarding `CC(C)=NO[C@@H](C)CN1CCCCc2nc(C)c(C)cc21`, the AC50 is 2.51 µM (active).

`N#CC(C#N)=CNCCN1CCN(C=C(C#N)C#N)CC1`: the activity, negative = inhibition is 5.03% [at 11.4 µM] (inactive).

Consider `Cc1cc(NC(=O)c2cc(C(C)C)on2)no1`, for which the “activity, negative = inhibition” value is 20.3% (inactive).

`COC(=O)N1CCC2(CCCN(Cc3ccc(C#N)cc3)C2)CC1`: the half-maximal activity concentration (AC50) was 0.316 µM (active).

Consider `COc1ccc(-c2nc(N)c3ncn([C@H]4O[C@@H](CO)[C@@H](O)[C@@H]4O)c3n2)cc1`, for which the activity, negative = inhibition is 1.32% [at 11.4 µM] (inactive).

Consider `O=c1[nH][nH]c(C(F)(F)F)c1C=Nc1ccccc1`, for which the “activity, negative = inhibition” value is -4.27% (inactive).

`CC(C)c1cccc2nc3c(c([Si](C)(C)C(C)(C)C)c12)Cn1c-3cccc1=O`: the “activity, negative = inhibition” value is -12.2% (inactive).

As to `O=C1OCCC=C1[C@@H](O)CCc1ccccc1`, the activity, negative = inhibition is -2.43% [at 11.4 µM] (inactive).

In the case of `CCOC(=O)C1(S(=O)(=O)c2ccc(Cl)cc2)CCN(Cc2ccc(Cl)cc2)CC1`, the AC50 is 3.55 µM (active).

As for `c1cncc(CNc2ncn[nH]2)c1`, the activity, negative = inhibition was 5.73% [at 11.4 µM] (inactive).

With `CNC(=O)c1c(I)c(C(=O)NCC(=O)Nc2c(I)c(C(=O)O)c(I)c(C(=O)NCCO)c2I)c(I)c(N(C)C(C)=O)c1I`, the activity, negative = inhibition was -4.4% [at 25.6 µM] (inactive).

Consider `NC(N)=NC[C@@H]1CCCCCCN1`, for which the activity, negative = inhibition is 5.74% [at 11.4 µM] (inactive).

In the case of `O=C(Nc1nc(-c2ccccc2)cs1)c1cccc([N+](=O)[O-])c1`, the “activity, negative = inhibition” value was 11.3% (inactive).

`Cc1ccc(Cn2cccc(NC(=O)NCc3ccccc3)c2=O)cc1`: the “activity, negative = inhibition” value is 3.4% (inactive).

Regarding `Cc1cc(C)cc(N(C(=O)Cc2cccs2)C(C(=O)NC2CCCCC2)c2ccccn2)c1` (stereo unspecified), the “activity, negative = inhibition” value was -21.3% (inactive).

With `C1COC(NC(C2CC2)C2CC2)=N1`, the AC50 is 0.398 µM (active).

Consider `C[C@H]1/C=C\CC(=O)OC[C@H](C)C(=O)N2CCC[C@@H]2C(=O)OC1`, for which the activity, negative = inhibition is -8.94% [at 11.4 µM] (inactive).

Regarding `O=C(OCCNC(=O)c1ccc2ccccc2n1)c1ccc(F)cc1`, the concentration at half-maximal activity (AC50) is 15.8 µM (active).

For `CN(C)Cc1cc(Cl)c(O)c(CN(C)C)c1`, the activity, negative = inhibition is -14% [at 11.4 µM] (inactive).

Regarding `COc1ccc2c(c1)Cc1cc(N=[N+]([O-])c3ccc4c(c3)Cc3cc(OC)ccc3-4)ccc1-2`, the activity, negative = inhibition was -7.57% [at 11.4 µM] (inactive).

On to `Cc1ccc2[nH]c3nc(CCCn4ccnc4-c4ccccc4)nnc3c2c1`, for which the activity, negative = inhibition was -15.6% [at 11.4 µM] (inactive).

For `c1ccc(CCNc2ccccn2)nc1`, the activity, negative = inhibition is -8.12% [at 11.4 µM] (inactive).

For `Cn1c(=N)c(S(=O)(=O)c2ccc(F)cc2)cc2c(=O)n3ccccc3nc21`, the AC50 is 3.16 µM (active).

With `CCN(CC)C(=O)C(=O)N/N=C/c1cccc(Br)c1`, the “activity, negative = inhibition” value is 16.9% (inactive).
